Measurements: PubChem BioAssay AID2716 (Broad Institute, 2010)
Out of some 320,000 compounds screened, about 3,300 (1%) were called active. The sample as a whole holds a higher share of actives than the screen did. A number with no mark means an inactive call.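 The calls were made as follows: active = every valid replicate shows activation above 250% relative to neutral control wells; inactive = the rest, any valid replicate at or below 250%.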

Assay: restored growth of temperature-sensitive Mot1-301 yeast – S. cerevisiae, ATP luminescence, 38.5C, SUMOylation pathway inhibitor project, primary screen (AID 2716);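 also: OY570 slx delta 5 strain wells were the positive control but not used for scaling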
Conditions: S. cerevisiae Mot1-301 growth rescue, at 18.8 µM, hits give high values, percent above DMSO median, 100 means doubled
For COc1ccc(NC(=O)Cn2c(-c3ccc(OC)cc3)cn(-c3ccc(C)cc3)c2=O)cc1, the growth rescue was 259%.
In the case of Cc1ccc2c(c1)N(CC(=O)N1CCCC(C)C1)C(=O)CO2 (centres undefined), the growth rescue is reported as 1.32%.
For COc1ccc(OCc2cn3c(C)cc(C)nc3n2)cc1, the growth rescue was 1.72%.
In the case of Cc1cn(C2C=CC(CO)O2)c(=O)[nH]c1=O (centres undefined), the growth rescue is reported as -3.98%.
In the case of O=C(Nc1ccccn1)C1CCN(S(=O)(=O)c2ccccc2)CC1, the growth rescue is reported as -0.505%.
Cc1nc2ccccc2n1C(=O)N1CCOCC1 showed a growth rescue of -12.1%.
For CCOc1ccc(CCNC(=O)COC(=O)CCS(=O)(=O)c2ccc(C)cc2)cc1OCC, the growth rescue was -6.14%.
CC1CC(C)CN(C(=O)CCNC(=O)Cn2cnc3ccccc3c2=O)C1 (centres undefined) showed a growth rescue of 0.101%.
Cc1ccc(S(=O)(=O)N2CCN(c3ccccc3)CC2)cc1C showed a growth rescue of 11.5%.
For Cc1ccc(SCC(=O)NC(=O)NCc2ccco2)c(C)c1, the growth rescue was -8.85%.
In the case of COc1ccc(C(=O)COC(=O)Cn2cnc3c2c(=O)n(C)c(=O)n3C)c(OC)c1, the growth rescue is reported as -7.8%.
For Cc1ccc(Nc2nc(CSc3nnnn3-c3ccccc3)cc(=O)[nH]2)cc1, the growth rescue was 3.22%.
Cc1ccc(S(=O)(=O)N2CCOCC2)cc1C(=O)NCc1ccc(F)cc1 showed a growth rescue of 2.54%.
With O=C(CN1CCCC1)N1CCN(c2ccccc2)CC1 the growth rescue was 0.51%.
In the case of O=C(c1ccc(N2CCOCC2)c([N+](=O)[O-])c1)N1CCN(c2ccccc2F)CC1, the growth rescue is reported as -2.08%.
Cc1ccc(OCCC(=O)Nc2ccc(S(=O)(=O)Nc3nccs3)cc2)cc1 showed a growth rescue of -18.7%.
S=C(Nc1ccc(Br)cc1Cl)N1CCC2(CC1)OCCO2 gave a growth rescue of 14%.
Molecule CC1CN(C(=S)Nc2ccc(S(N)(=O)=O)cc2)CC(C)O1 (centres undefined) has a growth rescue of -5.04%.
With CCCN=C1NC(=O)C(CC(=O)NCCc2ccc(OC)c(OC)c2)S1 (centres undefined) the growth rescue was 536% (active).
CC(C)(C)Oc1ccccc1Nc1nc(NCCO)nc(N2CCCC2)n1 showed a growth rescue of 8.32%.
For CCc1c(C)nc(N2CCN(Cc3ccccc3)CC2)[nH]c1=O, the growth rescue was 1390% (active).
For Cc1ccc(S(=O)(=O)CCC(=O)OCC(=O)N(C)C2CCS(=O)(=O)C2)cc1 (centres undefined), the growth rescue was 366% (active).
CCOc1ccc2nc(N(CCCN(C)C)C(=O)c3ccc(C(=O)c4ccccc4)cc3)sc2c1 gave a growth rescue of 1.2%.
In the case of Cc1cc(Nc2ccc(N3CCOCC3)cc2)c2cccc(C)c2n1, the growth rescue is reported as -0.464%.
For O=C(NCc1ccc(Cl)cc1)C(=O)NCC1CCCN1S(=O)(=O)c1cccs1 (centres undefined), the growth rescue was -0.245%.
Cc1ccc([C@@H]2CC=C(C(=O)O)[C@H](c3cccc(Cl)c3)N2S(=O)(=O)c2ccc(C)cc2)cc1 showed a growth rescue of 24.4%.
Molecule O=C(CNS(=O)(=O)c1ccccc1)NCC(=O)OCc1ccccc1F has a growth rescue of -4.19%.
In the case of O=C1CC(c2ccccc2)C(=O)N1c1cccc(O)c1 (centres undefined), the growth rescue is reported as 564% (active).
With COc1ccc(S(=O)(=O)N2CCCCCC2)cc1NC(=O)Cc1ccc(OC)c(OC)c1 the growth rescue was -10.8%.
Molecule O=C(CSCc1ccc(Cl)cc1)N1CCN(Cc2ccc3c(c2)OCO3)CC1 has a growth rescue of 194%.
CCOc1c(OC)cc(C2C(C#N)=C(N)Oc3n[nH]c(-c4ccncc4)c32)cc1OC (centres undefined) gave a growth rescue of 365%.
In the case of O=C(O)CCCC(=O)Nc1ccc(Oc2cccc(C(F)(F)F)c2)nc1, the growth rescue is reported as -3.63%.
Work on COc1cc(NC(=O)CN(C)S(=O)(=O)c2ccc3nc(C)sc3c2)cc(OC)c1 yielded a growth rescue of -12.8%.
For CN(C)c1nc(=Nc2cccc(Cl)c2)ss1, the growth rescue was 331% (active).
Cc1nnc(SCc2cc(=O)[nH]c(N3CCN(Cc4ccccc4)CC3)n2)s1 showed a growth rescue of 18.3%.
In the case of NC(=O)C1CCN(C(=O)COc2ccc3c4c(c(=O)oc3c2)CCC4)CC1, the growth rescue is reported as 296% (active).
Molecule COc1ccc2c(CC(=O)NNC(=O)c3ccccc3F)coc2c1 has a growth rescue of 9.24%.
For Cc1ccc(-c2cn3cc([N+](=O)[O-])ccc3n2)cc1, the growth rescue was 25%.
With CCN1CCN(c2sc(S(C)(=O)=O)nc2S(=O)(=O)c2ccc(Cl)cc2)CC1 the growth rescue was 2.93%.
With Cc1cccc(-[n+]2c(-c3cccc(Br)c3)[nH]c3nc4ccccc4nc32)c1 the growth rescue was 655% (active).
In the case of Cc1cc(C)c(S(=O)(=O)NCC2CCC(C(=O)NCc3ccc4c(c3)OCO4)CC2)c(C)c1 (centres undefined), the growth rescue is reported as 33.6%.
With Cc1ccc(CSCC(=O)N(C)CC(=O)Nc2cccc(F)c2)cc1 the growth rescue was -8.64%.
Cc1ccccc1N1CCN(CC(=O)NCc2ccc(Cl)cc2)CC1 showed a growth rescue of 22%.
Molecule CC(=O)N1CCN(S(=O)(=O)c2ccc(C)c([N+](=O)[O-])c2)C1C(C)C (centres undefined) has a growth rescue of -18.3%.
CC(C)(C)c1cc(C(=O)NN)n(Cc2ccc(Cl)cc2Cl)n1 showed a growth rescue of 207%.
With CCc1cc2c(=O)c(-c3ccc(F)cc3)c(C(F)(F)F)oc2cc1OCC(=O)O the growth rescue was 807% (active).
In the case of CCCCNC(=O)c1ccccc1NC(=O)C1=C(C)OCCS1, the growth rescue is reported as 548% (active).
For COc1ccc(Cc2nnc(SCC(=O)N(c3ccccc3)C(C)C)n(N)c2=O)cc1, the growth rescue was 2.77%.
In the case of COC(=O)CCSc1nccn1Cc1ccccc1, the growth rescue is reported as -6.82%.
For CCCCN(C(=O)COc1ccc(NC(C)=O)cc1)C1CCS(=O)(=O)C1 (centres undefined), the growth rescue was 0.599%.
With CCC(CO)Oc1cc(NCc2ccccc2)c2ncn(C3CCCC3)c2c1 (centres undefined) the growth rescue was 9.9%.
For Cc1ccc(Cc2nnc(SCC(=O)Nc3ccc(C)cc3C)[nH]c2=O)cc1, the growth rescue was 3.03%.
For Cc1cc(C)cc(C(=O)NC(CC(N)=O)c2ccc(N3CCC(N4CCCCC4)CC3)c([N+](=O)[O-])c2)c1 (centres undefined), the growth rescue was 855% (active).
O=C(CNC(c1ccccc1)c1ccccc1)Nc1ccc(F)cc1 showed a growth rescue of 14.1%.
In the case of Cc1ccnc(N2C(=O)c3ccccc3C2Nc2ccc3c(c2)OCCO3)c1 (centres undefined), the growth rescue is reported as -14%.
Work on Cc1cccc(C)c1NC(=O)CN(C)C(=O)CCC(=O)c1ccccc1 yielded a growth rescue of -17.7%.
In the case of Cc1ccc(-c2cn3cc(C)ccc3n2)cc1, the growth rescue is reported as 297% (active).
With O=C(NCc1ccco1)C(c1ccncc1)N(C(=O)Cn1nnc2ccccc21)c1ccccc1 (centres undefined) the growth rescue was 5.81%.
Molecule O=C(COc1ccc2c3c(c(=O)oc2c1)CCC3)NC1CCCCC1 has a growth rescue of 5.16%.
